Screening results deposited in PubChem by National Center for Advancing Translational Sciences (NCATS).
Hits are enriched below; roughly 12% of the tested compounds scored in any of these assays.
Pf growth 48h: Primary qHTS for delayed death inhibitors of the malarial parasite plastid, 48 hour incubation. Potency, µM (highest dose often 28.7 µM), most hits filed as inhibitors. 5.9% of 310,000 active. P. falciparum luciferase growth in erythrocytes, 48 h
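Here the parasites carry a stable luciferase gene and grow inside erythrocytes in Albumax-based RPMI medium with compound for one erythrocytic cycle. Activity is scored as loss of luminescent signal.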
AMA1 RON2 block: qHTS for Inhibitors of AMA1-RON; Towards Development of Antimalarial Drug Lead: Primary Screen; Potency, µM (titrated, usually from 58.2 µM), most hits filed as inhibitors; AlphaScreen AMA1-biotinylated RON2 peptide binding; 0.2% of 360,000 active; also: nearly all actives have a fitted effect of over 45% in size
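AMA1 (3D7) with his tag at 25 nM final met compounds first, then biotinylated RON2 peptide at 25 nM; detection used donor plus acceptor beads, 10 µg/mL apiece, read by AlphaScreen after 30 min at room temperature.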
HCV inh: qHTS Assay for Inhibitors of Hepatitis C Virus (HCV); Huh7.5.1 HCVcc-Cre infection, luciferase reporter, 44 h; Potency, µM (top dose mostly 41.8 µM), most hits filed as inhibitors; 3.4% of 340,000 active; AID 651820, 2012
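1,000 cells/well; 4 h culture; + compound; + HCVcc-Cre (~0.5 moi); 44 h; luciferase substrate, RT 15 min; read 15 sec.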
SARS PLpro yeast: qHTS of Yeast-based Assay for SARS-CoV PLP | AID 485353, 2010 | 0.19% of 330,000 active | Potency, µM (highest dose often 32.9 µM), usual class: activators | S. cerevisiae expressing SARS-CoV PLpro, growth rescue; calls by dose curve; also: nearly all actives have a fitted effect of over 55% in size
NS1 inh: qHTS Assay for Inhibitors of Influenza NS1 Protein Function; 0.4% of 270,000 active; Potency, µM (top dose mostly 46.1 µM); calls by dose curve; also: actives are rising curves; nearly all actives have a fitted effect of over 50% in size
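In this qHTS, NS1 from influenza A is expressed in budding yeast, where it slows growth. Cells are switched from glucose to 2% galactose medium (pH 6.0, -URA), treated with compound, and growth recovery is read at OD600.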
Pf growth 96h: Primary qHTS for delayed death inhibitors of the malarial parasite plastid, 96 hour incubation; P. falciparum luciferase reporter growth, 96 h; Potency, µM (highest dose often 28.7 µM), actives largely listed as inhibitors; 6.9% of 320,000 active; AID 504834, 2011
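Plates of compound plus infected erythrocytes (2% hematocrit, 0.05% parasitemia final) incubate 96 hours, 37 C, 5% CO2. Detection reagent added; reduced luminescence from the parasites' luciferase reporter flags inhibition.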
Numbers stand for hits; - = inactive; ? = inconclusive; . = no result given; [ ] = another dose, or the depositor's remark. Unless noted, calls follow the shape of the dose curve; as a rule, active = well fitted curve in the direction sought with a large enough effect; inconclusive = small, poorly fitted or top-dose-only effect, or another doubt; inactive = no such curve, though single readings can be large; an effect the other way counts as inactive or inconclusive.

SMILES	Pf growth 48h	AMA1 RON2 block	HCV inh	SARS PLpro yeast	NS1 inh	Pf growth 96h
Cc1nc2ccccc2n1CCCOc1ccccc1	-	-	?	-	-	?
CC(=O)OCC(=O)[C@@]12OC3(CCCC3)O[C@@H]1C[C@H]1[C@@H]3CCC4=CC(=O)C=C[C@]4(C)[C@@]3(F)[C@@H](O)C[C@@]12C	12µM	-	-[8.37 µM]	-	-	10µM
Cc1ccc(-c2nc(C(=O)NCCCN3CCOCC3)cc3c2[nH]c2ccccc23)cc1	5.9µM	-	11µM	-	-	6.6µM
CCCCNc1ncnc2sc3c(c12)CCN(CCC)C3	?	-	?	-	-	?
COc1ccc(N2CCN(CCCNC(=O)c3cc4sccc4n3C)CC2)cc1	-	?	12.6µM	-	-	.
Cc1nn(-c2ccc(N3CCOCC3)nn2)c(C)c1CCC(=O)NCc1ccccc1F	-	-	-	-	-	?
C[n+]1c2n(c3ccccc31)N=C(c1ccc(Br)cc1)CS2	?	-	?	-	-	?
COc1ccc(NC(=O)CCN2CCN(c3ccccc3F)CC2)c(OC)c1	?	-	-	.	-	10µM
COc1ccc(CNC(=O)CN2CCN(c3cccc(C)c3C)CC2)cc1	-	-	3.2µM	-	-	-
N#Cc1c(N)nc(Sc2ccc(Cl)cc2)c(C#N)c1-c1ccccc1Cl	?	-	11.2µM	-	-	7.38µM
COc1ccccc1[As](=O)(O)CC(O)COc1ccc(Cl)cc1Cl (configuration not stated)	?	.	.	-	-	?
CC(/C=C/c1ccccc1)=N\Nc1nc(C)cc(C)n1	?	-	-	?	-	10µM
Nc1ccc(-c2cc(-c3cccc(N)c3)nc(-c3ccccc3)n2)cc1	13µM	-	-	-	?	2.1µM
COc1ccc(S(=O)(=O)N(C)CC(=O)N2CCN(c3ccc(F)cc3)CC2)cc1OC	-	-	-	-	-	.
CN(C)c1oc(/C=C/c2cccs2)nc1S(=O)(=O)c1ccccc1	?	-	?	-	-	?
CCN(CC)CCn1c(=N)n(CC(O)c2ccco2)c2ccccc21 (configuration not stated)	?	-	-	-	-	?
CN(C(=O)COC(=O)/C=C/c1ccc(C(F)(F)F)cc1)C1CCS(=O)(=O)C1 (configuration not stated)	-	-	-	-	-	-
O=S(=O)(c1ccc(Cl)cc1)N1CCCCCC1	-	-	-	-	-	-
CCCCNC(=O)c1c(C)cc(=O)oc1C	-	-	-	-	-	-
O=c1ccc2cc(S(=O)(=O)NCc3ccccc3)ccc2[nH]1	-	-	-	-	-	-
COCCCNC(=S)N1CCN(c2nc(-c3ccc(Cl)cc3)cs2)CC1	.	-	.	.	.	.
CC(C)CNC(=O)c1ccccc1NC(=O)CN(c1ccccc1)S(=O)(=O)N(C)C	10µM	-	-	-	-	-
CCCCc1ccc(CC(=O)Nc2cc(S(=O)(=O)N3CCOCC3)ccc2O)cc1	?	-	-	-	.	-
COc1ccc(-n2c(SCC(=O)Nc3ccccc3)nnc2-c2ccc(NS(=O)(=O)c3ccc(C)cc3)cc2)cc1	.	-	?	-	-	3.29µM
O=S(=O)(c1c(Cl)sc(Cl)c1Br)N1CCCC1	?	-	-	-	-	12µM
SMILES	Pf growth 48h	AMA1 RON2 block	HCV inh	SARS PLpro yeast	NS1 inh	Pf growth 96h
CCOc1ccc(Nc2cc(C)nc(-n3nc(C)cc3C)n2)cc1	1.9µM	-	?	-	-	?
CC/C(=C/c1sc2ccccc2[n+]1CC)SC	?	-	?	-	-	1.7µM
COc1ccc(NC(=O)CN(C)CC(=O)Nc2cccc(S(=O)(=O)N(C)c3ccccc3)c2)cc1	?	-	?	-	.	?
O=C(Nc1cccc(Cl)c1)N1CCC(CO)(CCOc2ccccc2)CC1	-	-	-	-	-	13µM
Cc1nc2ccc3nc(NC(=O)c4ccc5c(c4)OCCO5)sc3c2s1	-	-	?	-	-	.
CSc1nc(SCc2ccccc2)[nH]c(=O)n1	.	-	.	.	.	.
COc1ccc(C(=O)Oc2cccc3cccnc23)cc1[N+](=O)[O-]	-	-	-	-	-	-
COc1ccc(CCN2C(=O)c3[nH]nc(-c4ccccc4O)c3C2c2cccc(Cl)c2)cc1 (configuration not stated)	3.3µM	-	?	-	-	1.9µM
CSCCC(NS(=O)(=O)c1ccc2c(c1)OCCO2)C(=O)N(C)Cc1ccc(C)cc1 (configuration not stated)	?	-	-	-	-	?
Cc1ccc([N+](=O)[O-])cc1N=Nc1c(-c2ccc([N+](=O)[O-])cc2)[nH]n(C(N)=S)c1=O	?	-	7.9µM	-	.	-
CC(C)(C)c1ccc(-c2cc(C(=O)NNC(=O)Nc3ccccc3)c3ccccc3n2)cc1	.	-	?	-	-	4.7µM
CCOC(=O)c1c(-c2ccc(F)cc2)csc1NC(=O)CCN1C(=O)c2ccccc2C1=O	-	-[2.32 µM]	-	-	-	?
CCOC(=O)c1c(-c2ccccc2)csc1NC(=O)c1cc2ccccc2oc1=O	-	-	-	-	-	13.1µM
Cc1csc2c(N3CCN(C(=O)Nc4ccc(OC(F)(F)F)cc4)CC3)ncnc12	1.5µM	-	?	-	-	?
Fc1cc2nc(-c3ccncc3)[nH]c2cc1F	?	-	-	-	-	1.9µM
Cc1ccccc1-n1nc2c(c1NC(=O)c1ccc(S(=O)(=O)N(C)C)cc1)CSC2	?	-	-	-	-	-
COc1ccc(NCc2nc3ccccc3n2CCOc2ccccc2)cc1	-	?	?	-	-	-
CN(C)S(=O)(=O)c1cccc(NC(=O)CSc2nc3c(cc2C#N)C(=O)CC(C)(C)C3)c1	9.3µM	-	5µM	-	-	?
CCOc1ccc(C(=O)CCC(=O)NCC(=O)Nc2c(C)cccc2C)cc1	?	-	-	-	.	-
Cn1c(=O)c2c(nc(SCCN3CCCCC3)n2Cc2ccccc2)n(C)c1=O	?	-	?	-	-	2.3µM
CC(C)(C)n1cnnc1Sc1ncccc1[N+](=O)[O-]	-	-	-	-	-	-
Cc1cccc(S(=O)(=O)NC(=O)C2(C)CCN2C(=O)Cc2ccc(-c3ccccc3)cc2)c1 (configuration not stated)	.	-	.	.	.	.
CCOc1ccc(C2C(C(=O)c3ccco3)=C(O)C(=O)N2CCN2CCOCC2)cc1 (configuration not stated)	-	-	-	-	-	-
